In all, about 2,300 compounds went through this assay and about 1,100 (48%) were called active. The rule behind the calls is not given here. The set was probably picked from earlier hits. This is one part of the list. Measured potencies and affinities stand elsewhere.
Experiment: S. typhi counter-screen signal inhibition – fluorescence, 4 h, counter-screen for PhoP regulon inhibitor project, dose response (AID 2384)
Settings: S. typhi GFP reporter counter-screen; series mostly up to 150 µM; inhibition: at the top concentration

Compound	inhibition
CCN(CC)CCOC(=O)c1ccc(N/C=C(/C#N)c2nc(-c3ccc(OC)c(OC)c3)cs2)cc1	-49.6% (inactive)
O=C(CSC1=NCCS1)Nc1nc2c(s1)CCCC2	-13.1% (inactive)
O=C(CSc1cccc2cccnc12)Nc1ccc(S(=O)(=O)N2CCOCC2)cc1	0.8% (inactive)
CC(=O)Nc1cc(-c2ccc(Cl)cc2)[nH]n1	14.5% (inactive)
CC(=O)c1c(C)nc(-c2cccc([N+](=O)[O-])c2)n1O	13.7% (inactive)
Cc1ccc(C(=O)NCC(=O)NCCc2ccc(S(N)(=O)=O)cc2)s1	-6.17% (inactive)
N#Cc1nc(COc2ccc(Br)cc2)oc1NCCCn1ccnc1	39.4% (inactive)
O=C1CCCN1c1ccc(CNS(=O)(=O)c2ccc(F)cc2)cc1	17.6% (inactive)
COc1cccc(-c2nc(CS(=O)CC(=O)NCCCOC(C)C)c(C)o2)c1 (stereo unspecified)	-12% (inactive)
COc1ccccc1C(=O)Nc1nnc(-c2ccc(Cl)cc2)o1	33.4% (inactive)
COc1ccc(S(=O)(=O)NCCSCc2ccco2)cc1Cl	15.2% (inactive)
COc1cc(C(=O)N/N=C/c2coc3ccccc3c2=O)cc(OC)c1OC	37.1% (inactive)
O=C(N/N=C\c1c[nH]c2ccccc12)c1ccc(O)cc1	37% (inactive)
Cn1c(N/N=C/c2c[nH]c3ccccc23)nc2ccccc21	15.1% (inactive)
O=C1CC(=O)CC(c2ccco2)C1	-5.92% (inactive)
FC(F)Oc1ccc(NC(=S)NCc2nc3ccccc3[nH]2)cc1	6.2% (inactive)
Cc1nn(-c2ccccc2)c(C)c1/C=N/n1c(-c2ccc(C(C)(C)C)cc2)n[nH]c1=S	-19.4% (inactive)
O=C1CCCN1CCC1CCN(C2CC(=O)N(c3ccc(Cl)cc3)C2=O)CC1 (stereo unspecified)	21.5% (inactive)
COc1ccc(C(=O)Oc2ccc(/C=N/O)cc2)cc1	18.4% (inactive)

Compound	inhibition
COc1ccc(-c2cc(=NCC(=O)O)c3ccccc3o2)cc1	10.1% (inactive)
CCCC1=C(C(=O)OCC)C(c2ccc(O)cc2)n2ncnc2N1 (stereo unspecified)	4.74% (inactive)
Cc1ccccc1C(=O)c1cccn1CC(=O)NCCC1=CCCCC1	10.5% (inactive)
Cc1cc2ccccc2c(=O)n1CC(=O)NCCC1=CCCCC1	14.6% (inactive)
Cc1nc(C)c(-c2ccc(SCc3ccccc3F)nn2)s1	-11.1% (inactive)
O=C(O)c1cn(-c2ccc(F)cc2)c2cc(Cl)c(F)cc2c1=O	22.6% (inactive)
COC(=O)C(O)(c1c(C)[nH]n(-c2ccccc2)c1=O)C(F)(F)F (stereo unspecified)	29.5% (inactive)
CN(C)C(=O)COC(=O)/C=C/c1ccccc1[N+](=O)[O-]	0.25% (inactive)
O=c1cc(-c2ccccc2)nc(N2CCN(Cc3ccccc3)CC2)[nH]1	10% (inactive)
Cc1nc2scc(C)n2c(=O)c1S(=O)(=O)N1CCN(c2cccc(C(F)(F)F)c2)CC1	-29.1% (inactive)
COc1ccccc1Oc1coc2c(CN3CCN(C)CC3)c(O)ccc2c1=O	-13.2% (inactive)
CCCC(c1nnnn1Cc1ccc(OC)cc1)N1CCN(c2ccccc2OC)CC1 (stereo unspecified)	-22.1% (inactive)
CCCCCN1C(=O)/C(=C/c2c(N3CCc4ccccc4C3)nc3ccccn3c2=O)SC1=S	-24.1% (inactive)
Cc1ccc(-n2ncc3c(=O)[nH]cnc32)c(C)c1	8.53% (inactive)
CCCCN(CCCC)CCNC(=O)CSCc1ccc(C)cc1	10.3% (inactive)
COc1ccc(N2C(=O)CC(N3CC=C(c4ccccc4)CC3)C2=O)cc1 (stereo unspecified)	-11.4% (inactive)
Brc1ccc2c(c1)CN1CCCC1=N2	15% (inactive)
CC(C)[C@@H](C(=O)NC1CCCC1)N1C(=O)N2CCc3c([nH]c4ccccc34)[C@@]2(C)C1=O	-11.3% (inactive)
O=C(N/N=C/c1ccc(F)c(F)c1)c1cc2c(s1)-c1ccccc1CC2	15% (inactive)

Compound	inhibition
COc1cccc(CNC23CC4CC(CC(C4)C2)C3)c1OCc1ccccc1	-6.35% (inactive)
COc1ccc(Cl)cc1NC(=O)c1cc(-c2ccccc2)on1	-21.2% (inactive)
COc1cc(CNc2ccc(N3CCN(C(C)=O)CC3)cc2)ccc1OCc1ccccc1	15.1% (inactive)
O=c1c2ccccc2nc(-c2ccoc2)n1CCc1ccccc1	13.3% (inactive)
CCc1nc(SCC(=O)NCCc2ccccc2)c2c(=O)n(C)c(=O)n(C)c2n1	16.1% (inactive)
Cn1c(=O)c2c(nc(Br)n2CCSc2nc3ccccc3o2)n(C)c1=O	-4.7% (inactive)
CC1(C)CC(CCNC(=O)c2ccc(-n3cnnn3)cc2)CC(C)(C)N1	-4.51% (inactive)
COc1ccc(C(=O)Nc2cc3c(cc2OC)CCCC3)cc1Br	-5.19% (inactive)
Nn1cnnc1SCC(=O)Nc1ccc(C2CCCCC2)cc1	27.5% (inactive)
c1ccc(-c2nc(NC3CC3)nc(-n3ccnc3)n2)cc1	-18.3% (inactive)
O=C(Nc1ccc2c(c1)nc1n2CCN(Cc2ccccc2)C1)c1cccs1	23.8% (inactive)
Cc1ccccc1Oc1ccc(Oc2ccccc2C)nn1	-7.56% (inactive)
CC1CCN(C(=O)C2CCCN(S(C)(=O)=O)C2)CC1 (stereo unspecified)	-2.71% (inactive)
CCN(CC)C(=O)C1CCN(Cc2ccc(Br)cc2)CC1	11.4% (inactive)
CN(C)C=NC(=O)c1cc(C(=O)c2ccc(Cl)cc2Cl)c[nH]1	29.9% (inactive)
C[N+]1(C)C2CCC1CC(OC(=O)c1ccccc1)C2 (stereo unspecified)	1.68% (inactive)
COc1ccc(N2C3=C(CC4=C2CC(C)(C)CC4=O)C(=O)CC(C)(C)C3)cc1	14.8% (inactive)
COc1ccc(Cl)cc1NC(=O)CN(C)CC(=O)Nc1ccccc1C(F)(F)F	9.99% (inactive)

From PubChem BioAssay AID2384 (Southern Research Specialized Biocontainment Screening …, 2010)
